The nature of assay [1]: UKN5_HCS_SBAD2_cell_viability: Viability Assessment in the University of Konstanz (UKN) Leist Lab Neurite Outgrowth Assay in human iPSC-derived immature Dorsal Root Ganglia Neurons (UKN5) (AID 2284056). The method, boiled down:
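iPSC-derived immature peripheral neurons (SBAD2) seeded on Matrigel with CHIR99021, SU5402 and DAPT, dosed 1 h later for 24 h. Viability from Hoechst H-33342 and calcein-AM live staining, high-content imaging; bidirectional fit versus DMSO.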

The nature of assay [2]: UKN5_HCS_SBAD2_neurite_outgrowth: University of Konstanz (UKN) Leist Lab Neurite Outgrowth Assay in human iPSC-derived immature Dorsal Root Ganglia Neurons (UKN5) (AID 2284070). As to conditions: actives raise or lower the signal. In a few lines:
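Neurite area from calcein-AM high-content images after 24 h exposure (staining included), with H-33342 for viability, fitted both directions against DMSO. Cells: thawed immature SBAD2 peripheral neurons, 100.000 cells/cm2, with CHIR99021, SU5402, DAPT; dosing 1 h after seeding.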

Assay [3] in a line: UKN4_HCS_LUHMES_neurite_outgrowth: University of Konstanz (UKN) Leist Lab Neurite Outgrowth Assay in human LUHMES cells (UKN4) (AID 2284206). As to conditions: actives raise or lower the signal. The method, boiled down: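 After 24 h compound treatment beginning shortly after replating of 2-day-differentiated LUHMES cells, calcein-AM and H-33342 live staining allowed high-content imaging of neurite area and viability. Fitted bidirectionally against DMSO.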

A short description of assay [4]: IUF_NPC1a_proliferation_area_72hr: Leibniz Research Institute for Environmental Medicine (IUF) 72-hour Neural Progenitor Cell Proliferation Area Assay (NPC1a) (AID 2284208). The method, boiled down: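 Read-out: increase in sphere area over 72 h by automated phase-contrast imaging, fitted in positive direction versus DMSO baseline. One hNPC sphere (0.25-0.35 mm) per well in EGF/FGF medium; growth-factor withdrawal served as positive control.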

Assay [5] in a line: IUF_NPC1_viability_72hr: Viability Assessment at 72 hours in the Leibniz Research Institute for Environmental Medicine (IUF) Neural Progenitor Cell Proliferation Assay (NPC1) (AID 2284209). In a few lines: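 Viability was measured by resazurin-to-resorufin fluorescence (alamar blue) after 72 h of continuous exposure without compound renewal. Each well held one hNPC sphere (gestational week 16-19 fetal cortex, 0.25-0.35 mm) cultured in EGF/FGF proliferation medium at 37C and pH 7.2-7.6.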

Assay [6] is described as follows: UKN4_HCS_LUHMES_cell_viability: Viability Assessment in the University of Konstanz (UKN) Leist Lab Neurite Outgrowth Assay in human LUHMES cells (UKN4) (AID 2284232). In a few lines: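 Viability was read by high-content imaging of calcein-AM/H-33342-stained cells after 24 h toxicant exposure, staining included. Cells: human LUHMES on day 2 of dopaminergic differentiation, dosed shortly after attachment; DMSO baseline, bidirectional curve fitting.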

A short description of assay [7]: UKN2_HCS_IMR90_cell_viability: Viability Assessment in the University of Konstanz (UKN) Leist Lab Neural Crest Cell Migration Assay in human induced IMR90 Pluripotent Stem Cells (UKN2) (AID 2284233).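 Further: cells exposed to compound for 24 h after a 24 h migration phase.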 In a few lines: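 After calcein-AM/Hoechst staining, viability is quantified by high-content fluorescence imaging, relative to DMSO, in iPSC (IMR90)-derived neural crest cells. Exposure lasts 24 h, starting after a 24 h migration period on PLO/laminin/fibronectin coating.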

Assay [8] in a line: IUF_NPC2c_oligodendrocyte_migration_120hr: Leibniz Research Institute for Environmental Medicine (IUF) 120-hour Neural Progenitor Cell Migration Assay for Oligodendrocyte Migration (NPC2c) (AID 2284297).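 Further: O4-positive oligodendrocyte migration distance divided by radial glia migration distance.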 The method, boiled down:
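Human fetal cortex-derived neural progenitor spheres (0.3 mm) were plated on poly-D-lysine/laminin in N2 differentiation medium and exposed to 7 concentrations for 120 h, with half-medium renewal at day 3. Oligodendrocyte migration distance was normalized to radial glia migration, relative to DMSO.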

Assay [9] in a line: IUF_NPC2a_radial_glia_migration_120hr: Leibniz Research Institute for Environmental Medicine (IUF) 120-hour Neural Progenitor Cell Migration Assay for Radial Glia Migration (NPC2a) (AID 2284298). In a few lines: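 Single 0.3 mm primary human fetal-cortex (GW 16-19) NPC spheres were plated on poly-D-lysine/laminin in N2 differentiation medium and exposed from day 0 for 120 h, half-medium refreshed day 3. Migration distance came from Hoechst nuclei-density imaging, relative to DMSO.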

Assay [10] can be described thus: IUF_NPC2b_neuronal_migration_120hr: Leibniz Research Institute for Environmental Medicine (IUF) 120-hour Neural Progenitor Cell Migration Assay for Neuron Migration (NPC2b) (AID 2284300). In a few lines:
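Primary human fetal cortex neural progenitor spheres (0.3 mm) plated on poly-D-lysine/laminin in N2 differentiation medium, exposed 120 h with half-medium refresh at day 3. TUBB3-stained neuron distance from sphere core, normalized to radial glia migration, versus DMSO.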

A short description of assay [11]: IUF_NPC3_neuronal_differentiation_120hr: Leibniz Research Institute for Environmental Medicine (IUF) 120-hour Neuronal Differentiation Assay (NPC3) (AID 2284301). In a few lines: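 Value is percent TUBB3-positive neurons among Hoechst-stained nuclei in the migration area, scored by trained CNN after 120 h differentiation. Primary hNPC spheres on poly-D-lysine/laminin, N2 medium, continuous dosing from day 0, half-refeed day 3; DMSO reference.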

Assay [12] can be described thus: IUF_NPC4_neurite_length_120hr: Leibniz Research Institute for Environmental Medicine (IUF) 120-hour Neuronal Morphology Assay for Neurite Length (NPC4) (AID 2284302). In a few lines: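 Neurite length, the mean in um across TUBB3-stained neurons, is derived by skeletonization of high-content images after 120 h differentiation. Compound exposure, 7 concentrations plus solvent control, ran from plating of hNPC spheres on poly-D-lysine/laminin, with medium half-replaced on day 3.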

Assay [13] is described as follows: IUF_NPC5_oligodendrocyte_differentiation_120hr: Leibniz Research Institute for Environmental Medicine (IUF) 120-hour Oligodendrocyte Differentiation Assay (NPC5) (AID 2284304; active means hit-call score of the fitted dose curve at least 0.9, where 1 is the maximum;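 further: primary human fetal neural progenitor spheres plated to migrate and differentiate; share of O4-positive cells among Hoechst nuclei found by CNN image analysis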). The method, boiled down:
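Primary human fetal (GW 16-19) neural progenitor spheres (0.3 mm) plated on poly-D-lysine/laminin in N2 differentiation medium, exposed from day 0 for 120 h with half-medium refresh at day 3; O4-positive cells as percent of Hoechst nuclei, CNN-identified, versus DMSO.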

Assay [14] can be described thus: IUF_NPC4_neurite_area_120hr: Leibniz Research Institute for Environmental Medicine (IUF) 120-hour Neuronal Morphology Assay for Neurite Area (NPC4) (AID 2284305; active means hit-call score of the fitted dose curve at least 0.9, where 1 is the maximum). In a few lines: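 Neurite area (pixels, nuclei excluded) of TUBB3-positive neurons from hNPC spheres differentiating 5 days under continuous exposure at 37 C, 5% CO2. High-content imaging; loss of signal versus DMSO control across 7 concentrations.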

The nature of assay [15]: IUF_NPC2-5_cytotoxicity_72hr: Cytotoxicity Assessment at 72 hours in the Leibniz Research Institute for Environmental Medicine (IUF) Neural Progenitor Cell Migration and Differentiation Assay for Cytotoxicity (NPC2-5) (AID 2284306; active means hit-call score of the fitted dose curve at least 0.9, where 1 is the maximum;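 further: LDH release into supernatant measured by resorufin fluorescence marking membrane damage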). The method, boiled down: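 Membrane-integrity cytotoxicity at 72 h, read as LDH-driven resorufin fluorescence in supernatant. hNPC spheres from fetal cortex differentiate on coated plates in N2 medium, 37C, 5% CO2; seven serial compound concentrations plus solvent control (DMSO ≤0.1%).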

Assay [16] can be described thus: IUF_NPC2-5_cytotoxicity_120hr: Cytotoxicity Assessment at 120 hours in the Leibniz Research Institute for Environmental Medicine (IUF) Neural Progenitor Cell Migration and Differentiation Assay (NPC2-5) (AID 2284307; active means hit-call score of the fitted dose curve at least 0.9, where 1 is the maximum). In a few lines: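 Human fetal neural progenitor spheres (0.3 mm, GW 16-19 cortex) were plated on poly-D-lysine/laminin in N2 differentiation medium and exposed for 120 h, with half-medium refresh at day 3. LDH release into supernatant was read by resorufin fluorescence.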

Assay [17] in a line: IUF_NPC2-5_cell_number_120hr: Cell Number Assessment at 120 hours in the Leibniz Research Institute for Environmental Medicine (IUF) Neural Progenitor Cell Migration and Differentiation Assay (NPC2-5) (AID 2284308).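 Further: count of Hoechst-stained nuclei in migration zone around plated human neural progenitor spheres.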 The method, boiled down:
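Primary human fetal neural progenitor spheres (GW 16-19, 0.3 mm) plated on poly-D-lysine/laminin in N2 differentiation medium, exposed from day 0 for 120 h with half-medium refresh at day 3; Hoechst-positive nuclei counted in migration area versus DMSO control.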

Assay [18] can be described thus: IUF_NPC2-5_viability_120hr: Viability Assessment at 120 hours in the Leibniz Research Institute for Environmental Medicine (IUF) Neural Progenitor Cell Migration and Differentiation Assay (NPC2-5) (AID 2284312). In a few lines:
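Alamar blue resorufin fluorescence read after 5 days of differentiation, with compound present from day 0 and replenished at day 3. Primary hNPC spheres on laminin-coated plates, 37C; seven concentrations plus solvent control, fitted against DMSO.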

The nature of assay [19]: IUF_NPC1_cytotoxicity_72hr: Cytotoxicity Assessment at 72 hours in the Leibniz Research Institute for Environmental Medicine (IUF) Neural Progenitor Cell Proliferation Assay (NPC1) (AID 2284332; active means hit-call score of the fitted dose curve at least 0.9, where 1 is the maximum;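 further: rising LDH signal means more cytotoxicity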). In a few lines: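 Cytotoxicity by LDH membrane-integrity assay on medium supernatants, fluorescence via resazurin reduction, after 3-day single exposure of primary hNPC spheres at 37C, pH 7.2-7.6 with growth factors. Fitted upward against baseline.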

Assay [20] can be described thus: Tanguay_ZF_120hpf_MUSC: Oregon State University Tanguay Lab 120 Hour Post-fertilization zebrafish Assay for Muscle Malformation (AID 2284401). The method, boiled down:
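Scored as a binary brightfield endpoint at 120 hpf, fitted versus DMSO. Single dechorionated wild-type (Tropical 5D) zebrafish embryos per well, statically exposed at 28C from 6 hpf onward with final DMSO 0.64%.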

Records with an inconclusive call do not appear. Calls of active or inactive are those of the source. How the source made its calls, unless noted: active means hit-call score of the fitted dose curve at least 0.9, where 1 is the maximum; inactive means score below 0.9.

A word on the AC50: it is the concentration at which the activity in the assay is half-maximal. In the case of `CC(C)CC(C)c1sccc1NC(=O)c1cn(C)nc1C(F)(F)F` (stereo not given), the compound was called inactive in assay [1], in assay [2], in assay [4], in [5], in assay [6] and in assay [8]. The compound was called inactive in assay [10], in assay [11], in assay [12], in [14], in assay [15] and in [16]. The compound was classed as inactive in [17], in assay [18] and in assay [19]. For the same compound, the AC50 in [3] was 73.1 µM (active); in assay [7] it was 77.1 µM (active); in assay [9] it was 10 µM (active); in assay [13], 5.68 µM (active).
As to `FC(F)(F)C(F)(F)C(F)(F)C(F)(F)C(F)(F)C(F)(F)I`, the outcome in assay [20] was inactive.

For the origin of these results see PubChem BioAssay (EPA / NIEHS).
